Where “and” joins values, the source holds several entries; their conditions need not be identical. Equal entries are not always repeated. Records with an inconclusive call do not appear. Unmarked numbers belong to inactive results. Calls of active or inactive are those of the source. Calls follow the shape of the dose curve; as a rule, active = well fitted curve in the direction sought with a large enough effect; inconclusive = small, poorly fitted or top-dose-only effect, or another doubt; inactive = no such curve, though single readings can be large; an effect the other way counts as inactive or inconclusive.

Assay [1] in a line: Quantitative highthroughput screen to assess conditional lethalithy of NOMO1 cells grown in RPMI1640 with untreated serum (RPMI+s) (AID 1963876). Also: nearly all actives have a fitted effect of over 35% in size.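 As to viability: 100% = DMSO wells and 0% = empty wells without cells.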 A digest of the protocol:
(§1)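 Each medium arm—HPLM with 10% dialyzed FBS, or RPMI1640 with 5 mM glucose and 10% untreated or dialyzed FBS—was screened against an 11-point, 3-fold compound titration for 48 h at 37 °C, with CellTiter-Glo luminescence as endpoint.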

Assay [2] can be described thus: Quantitative highthroughput screen to assess conditional lethalithy of NOMO1 cells grown in RPMI1640 with dialyzed fetal bovine serum (RPMI+ds) (AID 1963877). Also: nearly all actives have a fitted effect of over 30% in size.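 As to viability: series mostly up to about 46 µM; 100% = DMSO control wells and 0% = empty wells.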 A digest of the protocol: as §1
Assay [3] in a line: Quantitative highthroughput screen to assess conditional lethalithy of NOMO1 cells grown in Human Plasma-Like Medium with dialyzed fetal bovine serum (HPLM+ds) (AID 1963878). Also: nearly all actives have a fitted effect of over 35% in size.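 As to viability: 100% = DMSO wells and 0% = empty wells on each plate.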 The method in brief: as §1
A short description of assay [4]: Quantitative highthroughput screen to assess conditional lethalithy of P12 Ichikawa cells grown in Human Plasma-Like Medium with dialyzed fetal bovine serum (HPLM+ds) (AID 1963879). Also: nearly all actives have a fitted effect of over 35% in size. As to viability: series mostly up to about 46 µM. The note with it: Potency: viability. A digest of the protocol: as §1
A short description of assay [5]: Quantitative highthroughput screen to assess conditional lethalithy of P12 Ichikawa cells grown in RPMI1640 with dialyzed fetal bovine serum (RPMI+ds) (AID 1963880). Also: nearly all actives have a fitted effect of over 35% in size.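 As to viability: 100% = DMSO wells and 0% = empty wells on each plate.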 The note with it: Potency: P12-Ichikawa viability. A digest of the protocol: as §1
A short description of assay [6]: Quantitative highthroughput screen to assess conditional lethalithy of P12 Ichikawa cells grown in RPMI1640 with untreated serum (RPMI+s) (AID 1963881). Also: nearly all actives have a fitted effect of over 35% in size.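 As to viability: series mostly up to about 46 µM; 100% = DMSO wells and 0% = empty wells without cells.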 The settings on record: Potency: viability. The method in brief: as §1
Assay [7] can be described thus: Quantitative highthroughput screen to assess conditional lethalithy of SEM cells grown in Human Plasma-Like Medium with dialyzed fetal bovine serum (HPLM+ds) (AID 1963882). Also: nearly all actives have a fitted effect of over 35% in size. As to viability: series mostly up to about 46 µM. A digest of the protocol: as §1
Assay [8] is described as follows: Quantitative highthroughput screen to assess conditional lethalithy of SEM cells grown in RPMI1640 with dialyzed fetal bovine serum (RPMI+ds) (AID 1963884). Also: nearly all actives have a fitted effect of over 35% in size.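 As to viability: series mostly up to about 46 µM; 100% = DMSO control wells and 0% = empty wells without cells.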 The method in brief: as §1
A short description of assay [9]: Quantitative highthroughput screen to assess conditional lethalithy of SEM cells grown in RPMI1640 with unreated serum (RPMI+s) (AID 1963883). Also: nearly all actives have a fitted effect of over 35% in size.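 As to viability: 100% = DMSO wells and 0% = empty wells without cells.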 The method in brief: as §1
The nature of assay [10]: Cellular viability qHTS for adrenocortical cancer (ACC) cell line SW-13 (AID 1963989). Also: nearly all actives have a fitted effect of over 65% in size.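 As to activity (max response): cells grown in serum-free medium with ITS supplement; % is scaled to controls: 0 for no effect and ±100 for the full control effect.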 The settings on record: SW-13 ACC cells viability, CellTiter-Glo, 48 h; activity (max response): hits give low values. The method in brief:
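48 h treatment, SW-13 in ITS/DMEM serum-free; doses up to 46 uM; readout CellTiter-Glo luminescence; curve fit four-parameter logistic.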
A general note: qHTS replaces the single test concentration by a dilution series.

Assay [11] can be described thus: Cellular viability qHTS for adrenocortical cancer (ACC) cell line NCI-H295R (AID 1963990). Also: nearly all actives have a fitted effect of over 60% in size. The method in brief:
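Compound titrations (up to 46 uM final) are applied to NCI-H295R cultures for 48 h at 37C. Viable cell number is estimated by CellTiter-Glo signal, normalised to DMSO and doxorubicin controls.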
Potency is read from the fitted curve at half-maximal effect.

Consider `O=C(C=CC=Cc1ccc2c(c1)OCO2)N1CCCCC1`, for which the Potency entry in assay [1], in assay [2], in [3], in [4], in assay [5] and in assay [6] was “inactive” each time. For the same compound, the Potency entry in [7] and in assay [8] was “inactive” each time.

For `COC(=O)C[C@](O)(CCCC(C)(C)O)C(=O)O[C@@H]1C(OC)=C[C@]23CCCN2CCc2cc4c(cc2[C@H]13)OCO4`, the Potency result in assay [1], in [2], in assay [3], in assay [4], in assay [5] and in assay [6] was “inactive” in each case. For the same compound, the Potency entry in assay [7], in assay [9], in assay [8] and in assay [11] was “inactive” each time. For the same compound, the activity (max response) in assay [10] is -15.2%.

For the compound `CC(C)c1ccc2oc3nc(N)c(C(=O)O)cc3c(=O)c2c1`, the Potency entry in assay [1], in assay [2], in [3], in assay [4], in assay [5] and in assay [6] was “inactive” each time. Also, the Potency entry in assay [7], in [9], in assay [8] and in [11] was “inactive” each time. For the same compound, the activity (max response) in assay [10] is -3.22% and -4.54%.

`CC(=O)Nc1cccc(-n2c(=O)n(C3CC3)c(=O)c3c(Nc4ccc(I)cc4F)n(C)c(=O)c(C)c32)c1`: the Potency is 332 nM (active) in assay [1]; 209 nM (active) in assay [2]; 235 nM (active) in assay [3]; 2640 nM (active) in assay [4]; 4690 nM (active) in [5]; 3720 nM (active) in assay [6]. Also, the figures for the Potency in assay [7], in assay [9] and in assay [8] were 2350 nM (active), 1480 nM (active) and 1870 nM (active), respectively. The Potency result in assay [11] was “inactive”.

On to `O=Nc1c(-c2c(O)[nH]c3cc(Br)ccc23)[nH]c2ccccc12`, for which the Potency is 14800 nM (active) in assay [1]; 10500 nM (active) in assay [2]; 5900 nM (active) in assay [3]; 4180 nM (active) in assay [4]; 5900 nM (active) in [5]; 4690 nM (active) in assay [6]. Further, the Potency in [7] is 833 nM (active); in assay [9], 743 nM (active); in assay [8], 833 nM (active); in assay [10] it was 11200 nM (active); in [11] it was 10000 nM (active).

Turning to `Clc1cccc(-n2nnnc2NCc2ccccc2Oc2ccccn2)c1Cl`, the Potency entry in [1], in assay [2], in [3], in assay [4], in assay [5] and in assay [6] was “inactive” each time. Further, the Potency entry in assay [7], in [9], in assay [8] and in [11] was “inactive” in each case.

As for `Oc1ccc(C2CNCCc3c2cc(O)c(O)c3Cl)cc1` (configuration not stated), the Potency result in assay [1], in assay [2], in assay [3], in assay [4], in assay [5] and in assay [6] was “inactive” in each case. For the same compound, the Potency entry in [7], in assay [9], in assay [8] and in [11] was “inactive” each time.

As to `COc1cccc(Nc2c(C(N)=O)cnc3c(C)cc(S(=O)(=O)c4cccc(C(=O)N(C)C)c4)cc23)c1`, the Potency result in assay [1], in assay [2], in assay [3], in [4], in assay [5] and in assay [6] was “inactive” in each case. In addition, the Potency entry in assay [7], in [9], in assay [8] and in assay [11] was “inactive” in each case. Also, in [10], the activity (max response) is 11.8%.

Consider `CC(C)c1ccc(Cn2ccc3c4c(N)nc(NC5CC5)nc4ccc32)cc1`, for which the Potency is 10500 nM (active) in assay [1]; 5900 nM (active) in assay [2]; 1050 nM (active) in assay [3]; 3720 nM (active) in assay [4]; 2640 nM (active) in [5]; 4690 nM (active) in assay [6]. In addition, the Potency in assay [7] is 1660 nM (active); in assay [9], 3720 nM (active); in [8], 3720 nM (active); in [10], 398 nM (active).

Consider `COc1cc2nc(-c3ccc(N4CCN(C)CC4)cc3)nc(NCCN3CCOCC3)c2cc1OC`, for which the Potency was 1660 nM (active) in assay [1]; 743 nM (active) in assay [2]; 526 nM (active) in [3]; 5260 nM (active) in [4]; 2640 nM (active) in [5]; 2960 nM (active) in assay [6]. Besides, the Potency in assay [7] is 166 nM (active); in [9] it was 469 nM (active); in assay [8] it was 372 nM (active); in [10] it was 17800 nM (active); in assay [11] it was 3550 nM (active).

Turning to `COc1cc2c(cc1OC)C1CC(=O)C(CC(C)C)CN1CC2` (configuration not stated), the Potency result in assay [1], in [2], in assay [3], in assay [4], in [5] and in assay [6] was “inactive” throughout. Moreover, the Potency entry in assay [7], in assay [9], in [8] and in assay [11] was “inactive” in each case. Besides, the activity (max response) in assay [10] is -1.87%.

On to `Nc1ccc(S(=O)(=O)Nc2ccnn2-c2ccccc2)cc1`, for which the Potency result in assay [1], in assay [2], in assay [3], in assay [4], in [5] and in assay [6] was “inactive” throughout. Further, the Potency entry in assay [7], in assay [9], in assay [8] and in assay [11] was “inactive” each time. In addition, the activity (max response) in assay [10] is 3.92%.

In the case of `CC(C)(F)C[C@H](N[C@@H](c1ccc(-c2ccc(S(C)(=O)=O)cc2)cc1)C(F)(F)F)C(=O)NC1(C#N)CC1`, the Potency entry in assay [1], in assay [2], in assay [3], in [4], in assay [5] and in assay [6] was “inactive” each time. Besides, the Potency result in assay [7], in assay [9], in [8] and in assay [11] was “inactive” in each case. Also, the activity (max response) in assay [10] was -2.64%.

As for `Cc1ccc(NC(=O)c2cccc(N(C)C)c2)cc1NC(=O)c1ccc(O)cc1`, the Potency entry in assay [1], in [2], in [3], in [4], in assay [5] and in assay [6] was “inactive” each time. The Potency result in assay [7], in [9], in assay [8] and in assay [11] was “inactive” in each case.

On to `Cc1c(Cn2c(C)nc3c(C(=O)O)cc(N4CCOCC4)cc32)cccc1C(F)(F)F`, for which the Potency result in assay [1], in [2], in assay [4], in assay [5], in [6] and in assay [7] was “inactive” in each case. Further, the Potency result in [9], in [8] and in assay [11] was “inactive” each time. For the same compound, the Potency in assay [3] was 26400 nM (active). Also, in assay [10], the activity (max response) is 6.79%.

The values are drawn from PubChem BioAssay (NCATS).
